# Experimental data published in PubChem BioAssay AID504467 (National Center for Advancing Translational Sciences (NCATS), 2011).
# The campaign covered roughly 330,000 compounds. About 7,700 (2.3%) were called active. Roughly 26% stayed inconclusive and do not appear here. The sample holds actives, similar compounds and a random draw of the others, so the mix is not that of the screen. Calls follow the shape of the dose curve; as a rule, active = well fitted inhibition curve with a large enough effect; inconclusive = small, poorly fitted or top-dose-only effect, or effect the other way; inactive = flat fitted curve, though single readings scatter.
# Experiment: qHTS screen for small molecules that inhibit ELG1-dependent DNA repair in human embryonic kidney (HEK293T) cells expressing luciferase-tagged ELG1; also: nearly all actives have a fitted effect of over 55% in size
# Details: HEK293T ELG1-luciferase reporter, luminescence, 16 h, DNA damage induced by 5-fluorouridine; series mostly up to 46.1 µM; activity change, negative = inhibition: at the top concentration
# Method in brief: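 Reporter activity after DNA damage by 5-fluorouridine is monitored. Compound-treated cells incubate 16 hr at 37 °C, then ONE-Glo is added for 30 min before luminescence reading.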
# % is scaled to controls: 0 for no effect and ±100 for the full control effect; potency is read from the fitted curve at half-maximal effect.
SMILES,"activity change, negative = inhibition",Potency
FC(F)(F)c1nc2ccccc2nc1N/N=C/c1ccc(Cl)cc1,-5.61% (inactive),–
CCC(=O)Nc1ccc(C(=O)Nc2ccc3c(c2)C(=O)N(CC2CCCO2)C3=O)cc1 (stereo not drawn),-6.04% (inactive),–
CN(C)c1ccnc2sc3c(=O)n(Cc4ccccc4)cnc3c12,–,4.61 µM (active)
COc1ccc(C=C(C#N)C#N)c(CSc2ccccn2)c1,-6.6% (inactive),–
CCCCC(=O)Nc1nc(C)c(-c2csc(Nc3ccc(Cl)cc3)n2)s1,–,20.6 µM (active)
COc1ccc(Br)cc1CN(C)C(=O)C1CC(=O)N(C2CCCC2)C1 (stereo not drawn),-4.6% (inactive),–
COc1ccc(C(=O)NC(=S)Nc2ccc(N3CCCC3)cc2)cc1OC,26.5% (inactive),–
NC(=O)COC(=O)/C=C/c1ccc2ccccc2n1,-4.5% (inactive),–
COc1ccc(-c2noc(CCCC(=O)NC3CCCC3)n2)cc1OC,-29% (inactive),–
O=c1ccc2cc(S(=O)(=O)Nc3ccccc3F)ccc2o1,3.06% (inactive),–
O=C1C=C(c2cccc(Cl)c2)C[C@@H](c2ccc(F)cc2)C1,3.63% (inactive),–
Cc1ccc(Cn2cc(C(=O)NN)c(=O)c3ccc(F)cc32)cc1,-19.1% (inactive),–
O=C(N/N=C/c1ccc(O)c2ccccc12)c1cccnc1,-3.64% (inactive),–
CCOc1ncccc1C(=O)OCC(=O)c1c[nH]c2ccccc12,8.6% (inactive),–
O=c1oc2ccccc2c(NC2CCCCC2)c1NS(=O)(=O)c1ccc(Cl)cc1,-0.699% (inactive),–
Cc1ccc(Br)c(NS(=O)(=O)c2cccc(C(=O)N3CCNC(=O)C3)c2)c1,11.5% (inactive),–
O=C(CN1CCCCCC1)N1c2ccccc2Sc2ccc(C(F)(F)F)cc21,-11.8% (inactive),–
COc1ccc(-c2ccc(Nc3ccc(S(=O)(=O)N4CCCC4)cc3)nn2)cc1OC,–,23.1 µM (active)
Cc1cc(C(=O)Nc2c(C)nn(Cc3ccccc3)c2C)on1,3.72% (inactive),–
O=C(CSc1ncnc2sccc12)NC1CCS(=O)(=O)C1 (stereo not drawn),6.81% (inactive),–
CC(=O)c1sc(NC(=O)CCN2C(=O)C3CC=CCC3C2=O)nc1-c1ccccc1 (stereo not drawn),-10.9% (inactive),–
CN(C)C(=O)CCc1ccc2c3c([nH]c2c1)[C@]1(CCC2CCCC2)[C@@H](C(=O)N2CCOCC2)C[C@H](CC(=O)NCc2ccco2)C(=O)N1CC3,17.9% (inactive),–
Cc1ccc(-c2nc(-c3cccnc3)sc2CC(=O)Nc2ccc(C)c(Cl)c2)cc1,–,16.4 µM (active)
COc1ccc(NC(=O)c2sc(N3CCOCC3)nc2-c2ccccc2)c(OC)c1,–,13 µM (active)

SMILES,"activity change, negative = inhibition",Potency
COc1ccc(NC(=O)COC(=O)Cn2c(C)nc3ccccc32)cc1OC,9.39% (inactive),–
CCC(=O)Nc1ccc(C(=O)CSc2nnc(CNc3ccc(Cl)cc3)o2)cc1OC,–,11.6 µM (active)
Cc1noc(C)c1C(=O)OC(C)C(=O)Nc1ccc2c(c1)OCO2 (stereo not drawn),0.0047% (inactive),–
CC(=O)Nc1cccc(Nc2nc(-c3cccs3)nc3ccccc23)c1,–,16.4 µM (active)
COc1ccc(S(=O)(=O)/N=C2\C=C(NS(=O)(=O)c3ccccc3)C(=O)c3ccccc32)cc1,–,23.1 µM (active)
O=C(CN1CCCCCC1)Nc1ccc(S(=O)(=O)N2CCCCC2)cc1,0.957% (inactive),–
Cc1ccc(S(=O)(=O)NCC(=O)N2CCN(c3ccccn3)CC2)cc1,-7.21% (inactive),–
COc1ccc(CCNc2ncnc3nc[nH]c23)cc1OC,–,14.6 µM (active)
CN1C(=O)[C@H]2[C@@H](/C=C/c3ccccc3)N3C(=O)CN(Cc4ccc(-c5ccccc5)cc4)C(=O)[C@@]3(C)[C@H]2C1=O,-1.92% (inactive),–
CCn1c(Cc2ccc(OC)cc2)nnc1SCC(=O)Nc1ccc(N2CCOCC2)cc1,6.69% (inactive),–
CC(Oc1ccccc1)C(=O)Nc1oc(-c2ccco2)c(-c2ccco2)c1C#N (stereo not drawn),-0.938% (inactive),–
CSc1nc(-c2ccccc2)nc(C(Cl)Cl)n1,–,20.6 µM (active)
COc1ccc(Nc2cc(=O)oc3ccccc23)cc1,–,4.61 µM (active)
COc1ccc(Cc2nnc(SCC(=O)N(c3ccccc3)C(C)C)n(N)c2=O)cc1,0.731% (inactive),–
COc1ccc2c(c1OC)C(=O)OC2Nc1nc(-c2ccccc2)cs1 (stereo not drawn),–,9.2 µM (active)
CCN1C(=O)[C@@H]2[C@@H](c3ccc(-c4ccc(OC)cc4)c(OC)c3)N3CCC[C@@]3(C(=O)OC)[C@@H]2C1=O,9.25% (inactive),–
CCN(CC(=O)Nc1ccc2c(c1)OCO2)S(=O)(=O)c1ccccc1,1.72% (inactive),–
CC(C)(C)OC(=O)N1CCC(C(=O)NNC(=O)c2ccc(Cl)cc2Cl)CC1,12.8% (inactive),–
COc1cccc(OC)c1C(=O)NC(=S)NCc1ccco1,14% (inactive),–
CCOc1ccccc1NC(=O)C1CCC(CNc2c(N3CCOCC3)c(=O)c2=O)CC1 (stereo not drawn),0.0516% (inactive),–
O=C(COC(=O)c1ccc([N+](=O)[O-])o1)NC12CC3CC(CC(C3)C1)C2,9.39% (inactive),–
O=C(NC1CCN(Cc2ccccc2)CC1)c1c(F)cccc1F,18.7% (inactive),–
CC(C)c1ccc(Cc2nnc(NCCCO)[nH]c2=O)cc1,-0.109% (inactive),–
Cc1ccc(/C=N/NC(=O)c2cc3ccccc3cc2O)o1,14.5% (inactive),–
